PubChem BioAssay AID1224921 (Broad Institute, 2016)
About 350 (25%) of roughly 1,400 compounds were called active. Roughly 2% stayed inconclusive and do not appear here. How the calls were made is not given here. A selection follows. Results with a measured potency or affinity are listed apart.

assay: inhibitors of Clostridioides difficile proliferation – 4-point retest, confirmation (AID 1224921); conditions: Clostridioides difficile clinical isolate growth, OD600, 24 h, active compounds read low; at 30 µM unless noted;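 further: plate controls were DMSO wells for no effect and levofloxacin 16 µg/mL wells for full effect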

Max activity, inactive:
O=C(C[C@H]1C[C@@H]2c3cc(NC(=O)C4CCC4)ccc3O[C@@H]2[C@@H](CO)O1)NCc1ccc2c(c1)OCO2 -8.66% [at 0.5 µM], COc1ccccc1NC(=O)N[C@@H]1CC[C@@H](CC(=O)N2CCC(Cc3ccccc3)CC2)O[C@@H]1CO -7.56%, CCS(=O)(=O)Nc1ccc2c(c1)C(=O)N(C)C[C@@H](OC)[C@H](C)CN(C(C)=O)[C@@H](C)CO2 -11.1%, C[C@@H]1CCCCO[C@H](CN(C)Cc2ccc(C(=O)O)cc2)[C@H](C)CN([C@H](C)CO)C(=O)c2cc(NC(=O)Nc3ccc4c(c3)OCO4)ccc2O1 -16.4%, C[C@@H]1CN([C@@H](C)CO)S(=O)(=O)c2ccc(C3=CCCCC3)cc2O[C@@H]1CN(C)Cc1cccnc1 23.6%, O=C(Nc1cc(F)ccc1F)N[C@@H]1CC[C@@H](CC(=O)N2CCc3ccccc3C2)O[C@H]1CO 14.6%, CNC[C@@H]1Oc2cc(C#CCOC)ccc2S(=O)(=O)N([C@@H](C)CO)C[C@H]1C -11.1% [at 8 µM], O=C(N[C@H]1C=C[C@H](CC(=O)N2CCc3ccccc3C2)O[C@H]1CO)C1CC1 -8.59%, C[C@H]1CN([C@@H](C)CO)S(=O)(=O)c2ccc(C#CC3CCCC3)cc2O[C@H]1CN(C)Cc1cccnc1 23.6%, O=C(C[C@@H]1C[C@@H]2c3cc(NC(=O)C4CCC4)ccc3O[C@@H]2[C@H](CO)O1)NCc1cc(F)ccc1F 4.63%, Cc1ccc(-c2ccc3c(c2)O[C@@H](CN(C)Cc2ccncc2)[C@@H](C)CN([C@H](C)CO)S3(=O)=O)cc1 -8.83% [at 8 µM], C[C@H](CO)N1C[C@H](C)[C@H](CN(C)Cc2ccncc2)Oc2cc(C3=CCCCC3)ccc2S1(=O)=O 33%, C[C@H]1CN([C@@H](C)CO)C(=O)c2ccccc2-c2ccccc2CO[C@H]1CN(C)Cc1cccc(O)c1 7.55%, C[C@H]1CN([C@@H](C)CO)C(=O)c2ccccc2-c2ccccc2CO[C@H]1CN(C)C(=O)CCN(C)C -12.8% [at 35 µM], C/C=C/c1ccc2c(c1)O[C@H](CN(C)C(=O)Nc1ccc(C(F)(F)F)cc1)[C@@H](C)CN([C@@H](C)CO)S2(=O)=O 32.5% [at 8 µM], C[C@H]1CN([C@@H](C)CO)C(=O)c2cc(Br)cnc2O[C@@H]1CN(C)C(=O)c1ccccc1 -20% [at 8 µM], COc1ccc(NC(=O)Nc2cccc3c2O[C@@H](CN(C)C(=O)NC2CCCCC2)[C@H](C)CN([C@@H](C)CO)C3=O)cc1 10.1%, C[C@@H]1CN([C@@H](C)CO)S(=O)(=O)c2ccc(C#Cc3ccccc3F)cc2O[C@H]1CN(C)CC1CCOCC1 35.2%, COc1ccccc1C#Cc1ccc2c(c1)O[C@@H](CN(C)Cc1cccnc1)[C@@H](C)CN([C@@H](C)CO)S2(=O)=O 24.6%, CC(C)NC(=O)N(C)C[C@H]1OCc2ccccc2-c2ccccc2C(=O)N([C@@H](C)CO)C[C@H]1C -14.3%, COc1cccc(C(=O)Nc2ccc3c(c2)OC[C@@H](C)N(C(=O)C2CCCC2)C[C@H](C)[C@@H](OC)CN(C)C3=O)c1 -18.8% [at 8 µM], CC(C)CC#Cc1ccc2c(c1)O[C@H](CN(C)Cc1ccncc1)[C@@H](C)CN([C@@H](C)CO)S2(=O)=O 23.1%, C[C@H](CO)N1C[C@H](C)[C@H](CN(C)Cc2ccc3c(c2)OCO3)Oc2ncc(-c3cccc(F)c3)cc2C1=O -9.89% [at 8 µM], N#C[C@H]1[C@H](c2ccc(-c3cccc(F)c3)cc2)[C@@H](CO)N1C(=O)NC1CCCC1 28.5%, CCCC(=O)Nc1ccc2c(c1)C(=O)N(C)C[C@@H](OC)[C@@H](C)CN(Cc1ccccc1)[C@H](C)CO2 9.23%, C[C@H]1CN([C@@H](C)CO)S(=O)(=O)c2ccc(C3=CCCCC3)cc2O[C@H]1CN(C)C(=O)c1ccncc1 14.4%, N#C[C@H]1[C@@H](c2ccc(C#Cc3ccccc3F)cc2)[C@@H](CO)N1C(=O)C1CCCCC1 -9.56%, C[C@@H]1CN([C@@H](C)CO)C(=O)Cc2cc(NC(=O)C3CC3)ccc2O[C@@H]1CN(C)Cc1ccc(-c2ccccc2)cc1 49.5%, O=C(C[C@H]1CC[C@@H]2[C@H](COC[C@H](O)CN2Cc2ccc(Cl)cc2)O1)NCc1ccccc1Cl 32% [at 8 µM], O=C(C[C@@H]1CC[C@H]2[C@@H](COC[C@@H](O)CN2Cc2ccc(Cl)cc2)O1)NCc1ccccc1Cl -28.7% [at 1.95 µM], COc1cccc(NC(=O)N[C@H]2CC[C@H](CC(=O)N3CCCCC3)O[C@@H]2CO)c1 17.5%, C[C@@H]1CN([C@@H](C)CO)S(=O)(=O)c2ccc(C3=CCCCC3)cc2O[C@H]1CN(C)Cc1cccnc1 15.4%, CNC[C@H]1Oc2cc(C#CCC3CCCC3)ccc2S(=O)(=O)N([C@@H](C)CO)C[C@@H]1C 29.2% [at 8 µM], CO[C@@H]1CN(C)C(=O)c2cc(NC(=O)Nc3cccc(F)c3)ccc2OC[C@@H](C)N(C)C[C@H]1C -12.5%, O=C(Nc1ccc(F)cc1)Nc1ccc2c(c1)[C@@H]1C[C@H](CC(=O)N3CCCCC3)O[C@@H](CO)[C@@H]1O2 -6.91%, CC(C)C#Cc1ccc2c(c1)O[C@@H](CN(C)Cc1ccncc1)[C@H](C)CN([C@H](C)CO)S2(=O)=O 6.91% [at 1.95 µM], COc1cccc(NC(=O)N[C@H]2C=C[C@@H](CC(=O)NCc3ccncn3)O[C@H]2CO)c1 -10.2% [at 1.95 µM], C[C@H]1CN([C@@H](C)CO)S(=O)(=O)c2ccc(C3=CCCC3)cc2O[C@@H]1CN(C)Cc1ccncc1 -16.8% [at 1.95 µM], CCCN1C[C@H](C)[C@H](OC)CN(C)C(=O)c2ccc(NC(=O)c3ccc(F)cc3)cc2OC[C@@H]1C -9.18%, COc1cccc(-c2ccc3c(c2)O[C@@H](CN(C)Cc2ccncc2)[C@H](C)CN([C@H](C)CO)S3(=O)=O)c1 19.2%, CO[C@H]1CN(C)C(=O)c2cc(NC(=O)c3ccc(-c4ccccc4)cc3)ccc2OC[C@H](C)NC[C@H]1C 27.6% [at 8 µM], O=C(Cc1ccccc1)N[C@@H]1CC[C@@H](CC(=O)N2CCOCC2)O[C@H]1CO -16.6% [at 8 µM], O=C(Cc1ccccc1)N[C@H]1CC[C@@H](CC(=O)N2CCOCC2)O[C@@H]1CO -8.53% [at 8 µM], CO[C@@H]1CN(C)C(=O)c2cc(NC(=O)Nc3ccccc3F)ccc2OC[C@@H](C)N(CCC(F)(F)F)C[C@H]1C 10.2%, CC(C)C(=O)Nc1ccc2c(c1)C(=O)N(C)[C@H]1CC[C@@H](CC(=O)NCc3ccccc3F)O[C@@H]1CO2 -12.2% [at 8 µM], CNC[C@@H]1Oc2ncc(-c3ccc(OC)cc3)cc2C(=O)N([C@H](C)CO)C[C@H]1C 28.1%, CO[C@@H]1CN(C)C(=O)c2ccc(NC(=O)c3ccccc3F)cc2OC[C@@H](C)N(CC2CC2)C[C@H]1C -10.7% [at 1.95 µM], CCCC(=O)Nc1ccc2c(c1)C(=O)N(C)C[C@H](OC)[C@@H](C)CN(Cc1ccccc1)[C@@H](C)CO2 22.4%, C[C@H]1CN([C@@H](C)CO)C(=O)c2cc(C3=CCCCC3)cnc2O[C@@H]1CN(C)C(=O)c1cccc(F)c1 21.2%, CC(=O)N(C)C[C@H]1Oc2ncc(-c3ccc(C(=O)N(C)C)cc3)cc2C(=O)N([C@@H](C)CO)C[C@H]1C -3.53% [at 1.95 µM], O=C(Cc1ccccc1)N[C@H]1CC[C@H](CC(=O)N2CCOCC2)O[C@@H]1CO -10.8%, O=C(Cc1ccccc1)N[C@@H]1CC[C@H](CC(=O)N2CCOCC2)O[C@H]1CO -12.9%, CCC(=O)N(C)C[C@H]1Oc2ncc(-c3ccc(C(=O)N(C)C)cc3)cc2C(=O)N([C@H](C)CO)C[C@@H]1C 21.8% [at 8 µM], COCC(=O)Nc1ccc2c(c1)OC[C@@H](C)N(C(=O)c1ccccc1F)C[C@H](C)[C@@H](OC)CN(C)C2=O -10.4% [at 35 µM], Cc1ccccc1-c1ccc2c(c1)O[C@H](CN(C)Cc1ccncc1)[C@@H](C)CN([C@@H](C)CO)S2(=O)=O 7.76%, C[C@H]1CN([C@@H](C)CO)S(=O)(=O)c2ccc(C#CC3CCCCC3)cc2O[C@@H]1CN(C)Cc1cccnc1 26.3% [at 1.95 µM], C/C=C/c1cnc2c(c1)C(=O)N([C@@H](C)CO)C[C@H](C)[C@@H](CN(C)Cc1ccc(F)cc1)O2 -8.42% [at 8 µM], CC(C)CC#Cc1ccc2c(c1)O[C@@H](CN(C)C(=O)C1CCCCC1)[C@@H](C)CN([C@@H](C)CO)S2(=O)=O 27.1%, O=C(Nc1ccc2c(c1)[C@H]1C[C@@H](CC(=O)N3CCc4ccccc4C3)O[C@@H](CO)[C@H]1O2)c1ccc2c(c1)OCO2 -27.9% [at 8 µM], CCCC#Cc1ccc2c(c1)O[C@@H](CN(C)Cc1cccnc1)[C@@H](C)CN([C@H](C)CO)S2(=O)=O 35.5%
